The nature of experiment [1]: ATG_GLI_CIS: Attagene CIS-FACTORIAL HepG2 Assay for human Zinc Finger Protein GLI1 (AID 2282945). Conditions: HepG2, Attagene cis-factorial reporter mRNA, GLI element; actives raise or lower the signal. A digest of the protocol: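 Bidirectional curve fits relative to DMSO, using reporter mRNA levels from RT-PCR plus capillary electrophoresis. Cells were HepG2 transiently carrying cis-regulated reporter constructs, harvested 24 h after dosing.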

The target in experiment [2] is Bile acid receptor (Homo sapiens) (UniProt Q96RI1). Put plainly: ATG_IR1_CIS: Attagene CIS-FACTORIAL HepG2 Assay for human Nuclear Receptor Subfamily 1 Group H Member 4 (NR1H4), IR1 submotif (AID 2282946). Conditions: IR1 reporter transcription, actives raise or lower the signal. A digest of the protocol: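 Cells (human HepG2) carry transiently transfected cis-promoter reporter transcription units. Compounds are incubated 24 h, total RNA is reverse-transcribed and amplified, and labelled fragments are resolved by capillary electrophoresis. Curves use DMSO as baseline.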
Chain of Bile acid receptor (Homo sapiens) (Q96RI1 whole entry, looked up, the tested form may be a part): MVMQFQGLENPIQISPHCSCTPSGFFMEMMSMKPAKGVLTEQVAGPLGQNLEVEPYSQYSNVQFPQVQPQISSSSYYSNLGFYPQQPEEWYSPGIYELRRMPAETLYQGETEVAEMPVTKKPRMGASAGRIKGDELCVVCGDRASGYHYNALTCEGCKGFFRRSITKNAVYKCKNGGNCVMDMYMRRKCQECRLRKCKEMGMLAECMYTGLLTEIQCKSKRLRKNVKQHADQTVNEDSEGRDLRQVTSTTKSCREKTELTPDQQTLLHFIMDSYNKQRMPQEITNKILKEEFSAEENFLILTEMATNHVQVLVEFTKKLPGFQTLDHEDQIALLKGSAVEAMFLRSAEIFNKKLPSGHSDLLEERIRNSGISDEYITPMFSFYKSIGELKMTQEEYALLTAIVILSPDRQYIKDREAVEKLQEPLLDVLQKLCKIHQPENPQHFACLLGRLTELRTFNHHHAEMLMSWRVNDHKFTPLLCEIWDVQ

Experiment [3] is described as follows: ATG_GRE_CIS: Attagene CIS-FACTORIAL HepG2 Assay for human Glucocorticoid Response Elements (GRE) (AID 2282947). The note with it: HepG2 GRE cis-reporter, Attagene multiplex mRNA; actives raise or lower the signal. A digest of the protocol:
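Transient MRTU transfection of human HepG2 liver cells; cis-regulated reporters report endogenous factors. 24 h dosing → RNA isolation → RT-PCR → 6-FAM primer extension → HpaI cut → CE fragment analysis. Bidirectional fit, DMSO negative control.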

The nature of experiment [4]: ATG_ISRE_CIS: Attagene CIS-FACTORIAL HepG2 Assay for human Interferon Regulatory Factor 1 (IRF1) binding to an Interferon-Stimulated Response Element (ISRE) (AID 2282948). Conditions: HepG2 ISRE cis-reporter (Attagene), mRNA transcription readout; actives raise or lower the signal. A digest of the protocol: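 Cell-based cis-reporter assay; HepG2; 24 h exposure; reporter mRNA by RT-PCR plus capillary electrophoresis fluorescence; activity in either direction scored relative to DMSO.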

The nature of experiment [5]: ATG_M_32_CIS: Attagene CIS-FACTORIAL HepG2 Assay for M32 Transcription Factor (Internal Marker) (AID 2282949).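 Further: background control marker of the multiplexed CIS panel rather than a real target.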 The note with it: HepG2 Attagene cis-factorial M32 reporter, mRNA; actives raise or lower the signal. A digest of the protocol:
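Fluorescent capillary electrophoresis peaks of HpaI-digested, FAM-labelled RT-PCR reporter products give the signal. Source: transiently transfected human liver HepG2 cells, 24 h after chemical dosing; bidirectional fitting against DMSO.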

The nature of experiment [6]: ATG_M_06_CIS: Attagene CIS-FACTORIAL HepG2 Assay for M06 Transcription Factor (Internal Marker) (AID 2282950). The note with it: HepG2 Attagene CIS-FACTORIAL M06 internal marker reporter; actives raise or lower the signal. A digest of the protocol: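 Fluorescence-labelled RT-PCR products from cis-promoter reporter units, cut with HpaI and resolved by capillary electrophoresis, give the signal. Cells are human HepG2, dosed for 24 h. Serves as background control, fitted relative to DMSO.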

The target in experiment [7] is Hypoxia-inducible factor 1-alpha (Homo sapiens) (UniProt Q16665). Put plainly: ATG_HIF1a_CIS: Attagene CIS-FACTORIAL HepG2 Assay for human Hypoxia Inducible Factor 1 (HIF1A) (AID 2282951). Conditions: HepG2 Attagene cis-factorial HIF1a reporter transcription; actives raise or lower the signal. A digest of the protocol:
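In this multiplexed cell assay, HepG2 cells bearing transfected cis reporters are dosed for 24 h and reporter mRNA is read by RT-PCR plus capillary electrophoresis; signal increases and decreases are both scored against DMSO.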

In experiment [8] the target is Hepatocyte nuclear factor 6 (Homo sapiens) (UniProt Q9UBC0). As to the kind of experiment: ATG_HNF6_CIS: Attagene CIS-FACTORIAL HepG2 Assay for human Hepatocyte Nuclear Factor 6 (HNF6) (AID 2282952). The note with it: HepG2 Attagene cis-factorial HNF6 reporter transcription; actives raise or lower the signal. A digest of the protocol:
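Cells are HepG2 carrying transiently transfected cis-promoter reporter units. Treatment lasts 24 h, after which reporter transcripts are reverse-transcribed, amplified, FAM-labelled and sized by capillary electrophoresis. DMSO serves as baseline.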

Experiment [9] concerns the target Heat shock factor protein 1 (Homo sapiens) (UniProt Q00613). As to the kind of experiment: ATG_HSE_CIS: Attagene CIS-FACTORIAL HepG2 Assay for human Heat Shock Transcription Factor 1 (HSE) (AID 2282953). The note with it: HepG2 HSE cis-reporter, Attagene RNA transcription; actives raise or lower the signal. A digest of the protocol: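 After a 24 h incubation with test chemical, transfected HepG2 cells were harvested for RNA; reporter transcripts were measured by RT-PCR and capillary electrophoresis. Values reflect gain or loss of signal relative to DMSO.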

Experiment [10] is described as follows: ATG_MRE_CIS: Attagene CIS-FACTORIAL HepG2 Assay for human Metal Responsive Element (MRE) (AID 2282954). Conditions: HepG2 MRE cis-reporter transcription, Attagene multiplex; actives raise or lower the signal. A digest of the protocol:
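Transient MRTU transfection of HepG2 (FuGene 6); 24 h dosing; total RNA → oligo(dT) RT, PCR, 6-FAM primer extension, HpaI cut, CE. Bidirectional fit vs DMSO.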

The nature of experiment [11]: ATG_PBREM_CIS: Attagene CIS-FACTORIAL HepG2 Assay for human Phenobarbital-responsive Enhancer Module (PBREM) (AID 2282955). Conditions: HepG2 PBREM cis-reporter, Attagene multiplexed transcription; actives raise or lower the signal. A digest of the protocol:
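After a 24 h incubation with test chemical, transfected HepG2 cells yield total RNA; reporter-specific RT-PCR products are fluorescently labelled, HpaI-digested and resolved by capillary electrophoresis against ROX size standards.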

The target of experiment [12] is Paired box protein Pax-6 (Homo sapiens) (UniProt P26367). As to the kind of experiment: ATG_Pax6_CIS: Attagene CIS-FACTORIAL HepG2 Assay for human Paired Box 6 (PAX6) (AID 2282956). The note with it: HepG2 CIS-FACTORIAL PAX6 reporter transcription, RNA readout; actives raise or lower the signal. A digest of the protocol: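 Multiplexed cis-reporter HepG2 system; 24 h treatment; reporter mRNA read by RT-PCR/CE fluorescence; bidirectional fit vs DMSO.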
Chain of Paired box protein Pax-6 (Homo sapiens) (P26367 whole entry, looked up): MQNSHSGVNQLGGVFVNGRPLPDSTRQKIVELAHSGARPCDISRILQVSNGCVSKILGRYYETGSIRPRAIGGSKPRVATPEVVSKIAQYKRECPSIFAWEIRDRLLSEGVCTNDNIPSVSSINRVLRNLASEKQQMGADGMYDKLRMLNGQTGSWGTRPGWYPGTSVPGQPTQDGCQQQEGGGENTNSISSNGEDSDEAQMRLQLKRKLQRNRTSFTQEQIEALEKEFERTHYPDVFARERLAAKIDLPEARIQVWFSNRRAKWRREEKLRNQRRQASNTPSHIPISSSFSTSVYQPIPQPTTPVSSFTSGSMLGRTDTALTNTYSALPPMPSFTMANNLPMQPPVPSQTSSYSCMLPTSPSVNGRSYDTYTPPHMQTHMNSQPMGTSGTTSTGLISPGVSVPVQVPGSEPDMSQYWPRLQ

The nature of experiment [13]: ATG_PXRE_CIS: Attagene CIS-FACTORIAL HepG2 Assay for human Pregnane X Receptor Element (PXRE) (AID 2282957). The note with it: HepG2 Attagene CIS-FACTORIAL PXRE reporter, mRNA; actives raise or lower the signal. A digest of the protocol:
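Multiplexed cis-reporter assay in transiently transfected human HepG2 cells; 24 h chemical exposure. Reporter transcripts quantified by RT-PCR with fluorescent labeling and capillary electrophoresis.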

Experiment [14] in a line: ATG_PPRE_CIS: Attagene CIS-FACTORIAL HepG2 Assay for human Peroxisome Proliferator-activated Response Element (PPRE) (AID 2282958). Conditions: HepG2 PPRE cis-element reporter, Attagene transcription factor profiling; actives raise or lower the signal. A digest of the protocol: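 Multiplexed reporter transcription units under cis-regulatory promoters were transfected into HepG2 cells to capture endogenous factor activity. A 24 h incubation preceded RNA isolation and fluorescent RT-PCR fragment analysis.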

Experiment [15] can be described thus: ATG_RORE_CIS: Attagene CIS-FACTORIAL HepG2 Assay for human RAR-related Orphan Receptor Element (RORE) (AID 2282959). The note with it: HepG2 Attagene cis-factorial RORE reporter, mRNA; actives raise or lower the signal. A digest of the protocol:
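Fluorescence intensity of reporter-specific cDNA fragments, separated by capillary electrophoresis, gives the signal. Source: HepG2 liver cells transiently transfected with cis-element reporters and exposed 24 h; DMSO-normalized bidirectional fit.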

A short description of experiment [16]: ATG_Sox_CIS: Attagene CIS-FACTORIAL HepG2 Assay for human SRY-box transcription factor (SOX) (AID 2282960). Conditions: HepG2 Attagene cis-factorial SOX reporter, mRNA; actives raise or lower the signal. A digest of the protocol:
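After 24 h of chemical treatment, transfected HepG2 reporter cells are lysed for total RNA. Transcript levels come from RT-PCR with labelled primer extension and capillary electrophoresis, analysed bidirectionally versus DMSO.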

For experiment [17], the target named is Transcription factor Sp1 (Homo sapiens) (UniProt P08047). Put plainly: ATG_Sp1_CIS: Attagene CIS-FACTORIAL HepG2 Assay for human Specificity Protein 1 (Sp1) (AID 2282961). Conditions: HepG2 Sp1 cis-reporter transcription, actives raise or lower the signal. A digest of the protocol:
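Sp1-driven reporter mRNA, read as capillary electrophoresis fluorescence after RT-PCR, in transiently transfected HepG2 cells dosed for 24 h; signal change in either direction relative to DMSO.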

Experiment [18] in a line: ATG_SREBP_CIS: Attagene CIS-FACTORIAL HepG2 Assay for human Sterol Regulatory Element Binding (SREBP) (AID 2282962). The note with it: HepG2 Attagene cis-factorial SREBP reporter, mRNA; actives raise or lower the signal. A digest of the protocol: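 mRNA induction of transfected cis-promoter reporters in HepG2 cells, 24 h post-dose. Detection: RT-PCR with 6-FAM-labelled products, HpaI digest, capillary electrophoresis. DMSO served as negative control and baseline.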

Experiment [19] has as its target Signal transducer and activator of transcription 3 (Homo sapiens) (UniProt P40763). As to the kind of experiment: ATG_STAT3_CIS: Attagene CIS-FACTORIAL HepG2 Assay for human Signal Transducer and Activator of Transcription 3 (STAT3) (AID 2282963). The note with it: HepG2, Attagene cis-factorial STAT3 reporter transcription; actives raise or lower the signal. A digest of the protocol: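 Endogenous STAT3-responsive cis-element activity was read in transiently transfected HepG2 cells after 24 h treatment. Reporter transcripts were quantified via RT-PCR and capillary electrophoresis, with DMSO as negative control and bidirectional curve fitting.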

Experiment [20] can be described thus: ATG_TA_CIS: Attagene CIS-FACTORIAL HepG2 Assay for human TA Basal Promoter (AID 2282964). The note with it: HepG2 Attagene CIS-factorial TA basal promoter reporter; actives raise or lower the signal. A digest of the protocol:
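Multiplexed mRNA reporter assay, HepG2, 24 h. Reporter cDNA amplified, 6-FAM primer-extended, HpaI-cut, CE-sized; DMSO = negative control and baseline.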

Activity calls are given as the source filed them. How the source made its calls: active means hit-call score of the fitted dose curve at least 0.9, where 1 is the maximum; inactive means score below 0.9.

The AC50 is the concentration giving half of the maximal activity seen.

Chain of Hepatocyte nuclear factor 6 (Homo sapiens) (Q9UBC0 whole entry, looked up): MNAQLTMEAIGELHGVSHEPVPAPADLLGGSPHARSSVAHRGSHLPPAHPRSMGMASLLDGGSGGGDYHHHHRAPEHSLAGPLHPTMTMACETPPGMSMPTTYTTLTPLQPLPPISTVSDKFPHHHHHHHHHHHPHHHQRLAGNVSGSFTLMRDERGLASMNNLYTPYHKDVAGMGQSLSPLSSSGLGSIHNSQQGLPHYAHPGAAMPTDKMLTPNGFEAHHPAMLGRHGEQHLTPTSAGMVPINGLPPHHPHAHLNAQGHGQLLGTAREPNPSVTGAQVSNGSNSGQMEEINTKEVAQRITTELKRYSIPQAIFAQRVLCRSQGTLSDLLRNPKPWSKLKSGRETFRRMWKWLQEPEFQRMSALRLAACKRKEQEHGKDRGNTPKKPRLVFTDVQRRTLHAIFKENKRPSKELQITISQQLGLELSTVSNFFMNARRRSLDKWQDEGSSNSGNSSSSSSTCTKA
Chain of Signal transducer and activator of transcription 3 (Homo sapiens) (P40763 whole entry, looked up): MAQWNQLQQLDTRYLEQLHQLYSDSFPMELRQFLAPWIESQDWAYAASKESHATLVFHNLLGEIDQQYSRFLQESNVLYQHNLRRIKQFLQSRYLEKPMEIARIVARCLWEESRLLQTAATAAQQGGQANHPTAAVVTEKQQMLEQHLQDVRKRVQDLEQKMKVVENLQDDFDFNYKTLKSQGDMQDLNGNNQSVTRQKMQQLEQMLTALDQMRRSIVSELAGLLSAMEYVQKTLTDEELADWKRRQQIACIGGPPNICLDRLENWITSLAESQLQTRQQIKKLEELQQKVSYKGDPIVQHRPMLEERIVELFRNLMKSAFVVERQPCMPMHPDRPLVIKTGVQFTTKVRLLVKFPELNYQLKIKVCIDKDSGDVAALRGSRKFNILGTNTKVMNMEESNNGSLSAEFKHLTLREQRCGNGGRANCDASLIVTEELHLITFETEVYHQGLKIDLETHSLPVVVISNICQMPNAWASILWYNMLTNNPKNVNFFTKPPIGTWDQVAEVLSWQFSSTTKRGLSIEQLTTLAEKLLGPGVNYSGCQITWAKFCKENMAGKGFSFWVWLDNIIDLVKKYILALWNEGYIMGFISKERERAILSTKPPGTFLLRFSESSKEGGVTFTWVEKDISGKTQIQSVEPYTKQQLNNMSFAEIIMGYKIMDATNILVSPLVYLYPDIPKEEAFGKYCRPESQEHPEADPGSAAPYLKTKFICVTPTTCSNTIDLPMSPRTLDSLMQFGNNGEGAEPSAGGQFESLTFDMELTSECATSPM
Chain of Hypoxia-inducible factor 1-alpha (Homo sapiens) (Q16665 whole entry, looked up): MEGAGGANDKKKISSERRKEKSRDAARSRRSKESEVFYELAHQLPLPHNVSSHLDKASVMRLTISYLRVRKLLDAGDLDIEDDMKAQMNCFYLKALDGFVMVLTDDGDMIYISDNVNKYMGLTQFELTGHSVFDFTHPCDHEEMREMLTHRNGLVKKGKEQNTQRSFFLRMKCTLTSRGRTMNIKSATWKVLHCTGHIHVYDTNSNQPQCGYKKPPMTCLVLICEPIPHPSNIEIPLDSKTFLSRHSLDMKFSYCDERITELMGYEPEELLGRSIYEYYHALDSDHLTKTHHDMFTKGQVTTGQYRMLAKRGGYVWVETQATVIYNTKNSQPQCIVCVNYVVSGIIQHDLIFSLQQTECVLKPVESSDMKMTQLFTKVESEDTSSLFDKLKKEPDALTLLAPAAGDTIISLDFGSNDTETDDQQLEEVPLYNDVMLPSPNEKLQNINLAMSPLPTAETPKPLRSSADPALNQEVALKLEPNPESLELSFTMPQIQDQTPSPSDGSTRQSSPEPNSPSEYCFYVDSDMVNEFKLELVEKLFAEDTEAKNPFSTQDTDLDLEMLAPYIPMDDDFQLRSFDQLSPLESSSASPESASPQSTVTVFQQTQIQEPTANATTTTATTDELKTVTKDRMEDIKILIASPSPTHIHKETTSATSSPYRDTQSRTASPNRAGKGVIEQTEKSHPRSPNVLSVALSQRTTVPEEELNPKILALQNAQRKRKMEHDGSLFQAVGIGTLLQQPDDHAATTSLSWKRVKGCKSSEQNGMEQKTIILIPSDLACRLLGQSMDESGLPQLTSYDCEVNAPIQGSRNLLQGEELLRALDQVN
Chain of Heat shock factor protein 1 (Homo sapiens) (Q00613 whole entry, looked up): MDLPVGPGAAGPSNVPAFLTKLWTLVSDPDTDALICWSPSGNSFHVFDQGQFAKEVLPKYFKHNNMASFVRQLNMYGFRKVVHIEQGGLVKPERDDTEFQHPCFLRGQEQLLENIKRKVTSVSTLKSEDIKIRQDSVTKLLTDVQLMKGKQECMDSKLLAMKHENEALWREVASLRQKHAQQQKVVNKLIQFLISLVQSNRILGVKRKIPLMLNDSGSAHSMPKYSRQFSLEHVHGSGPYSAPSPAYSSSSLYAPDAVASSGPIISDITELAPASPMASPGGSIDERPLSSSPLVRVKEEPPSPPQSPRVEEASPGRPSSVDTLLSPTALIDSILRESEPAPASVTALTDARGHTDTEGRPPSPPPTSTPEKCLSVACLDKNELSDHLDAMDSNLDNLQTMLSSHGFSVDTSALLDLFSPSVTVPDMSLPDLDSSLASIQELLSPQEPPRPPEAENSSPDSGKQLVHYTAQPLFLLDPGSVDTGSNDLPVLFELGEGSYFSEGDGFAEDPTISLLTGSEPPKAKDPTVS
Chain of Transcription factor Sp1 (Homo sapiens) (P08047 whole entry, looked up): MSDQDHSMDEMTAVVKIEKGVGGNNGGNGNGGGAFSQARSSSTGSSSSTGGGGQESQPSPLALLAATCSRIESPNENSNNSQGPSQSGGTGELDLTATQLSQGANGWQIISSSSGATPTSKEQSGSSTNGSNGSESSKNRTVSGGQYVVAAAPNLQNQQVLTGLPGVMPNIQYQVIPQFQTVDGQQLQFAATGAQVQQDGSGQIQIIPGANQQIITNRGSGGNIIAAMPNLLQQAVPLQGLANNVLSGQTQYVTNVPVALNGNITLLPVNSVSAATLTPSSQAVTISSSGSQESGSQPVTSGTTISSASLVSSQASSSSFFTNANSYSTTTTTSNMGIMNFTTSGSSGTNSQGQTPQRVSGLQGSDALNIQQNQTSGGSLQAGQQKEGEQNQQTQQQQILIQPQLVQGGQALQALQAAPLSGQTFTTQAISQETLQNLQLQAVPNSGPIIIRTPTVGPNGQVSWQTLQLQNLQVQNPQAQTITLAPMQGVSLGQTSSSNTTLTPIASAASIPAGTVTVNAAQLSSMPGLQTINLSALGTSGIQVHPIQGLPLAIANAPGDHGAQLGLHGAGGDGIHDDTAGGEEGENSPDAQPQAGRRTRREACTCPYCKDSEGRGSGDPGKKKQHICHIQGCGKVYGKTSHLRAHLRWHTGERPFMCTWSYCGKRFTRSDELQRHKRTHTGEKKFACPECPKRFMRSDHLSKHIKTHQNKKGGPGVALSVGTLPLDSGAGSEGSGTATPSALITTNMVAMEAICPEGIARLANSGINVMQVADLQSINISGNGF

As for `C[Si](C)O[Si](C)C`, the compound was classed as inactive in [1], in experiment [2], in experiment [3], in experiment [4], in experiment [5] and in experiment [6]. The outcome in experiment [7], in experiment [8], in [9], in experiment [10], in experiment [11] and in experiment [12] was inactive. Also, the result in experiment [13], in experiment [14], in experiment [15], in [16], in experiment [17] and in experiment [18] was inactive. For the same compound, the result in experiment [19] and in [20] was inactive.

Consider `CC(C)(C)C(=O)C1C(=O)c2ccccc2C1=O`, for which the outcome in [1], in experiment [2], in [3], in [4], in experiment [5] and in experiment [6] was inactive. Besides, the call in [8], in [9], in [10], in [12], in experiment [15] and in experiment [16] was inactive. Further, the compound was called inactive in [17], in experiment [18], in [19] and in [20]. Besides, the AC50 in experiment [7] is 158 µM (active); in [11], 27.8 µM (active); in [13], 13.9 µM (active); in experiment [14] it was 59.7 µM (active).

As for `OCCCCl`, the compound was called inactive in [1], in experiment [2], in experiment [3], in [4], in [5] and in experiment [6]. In addition, the outcome in experiment [7], in experiment [8], in experiment [9], in experiment [10], in experiment [11] and in experiment [12] was inactive. For the same compound, the outcome in experiment [13], in experiment [14], in experiment [15], in experiment [16], in [17] and in experiment [18] was inactive. Moreover, the result in experiment [19] and in experiment [20] was inactive.

Consider `O=c1cccc[nH]1`, for which the outcome in [1], in [2], in [3], in experiment [4], in experiment [5] and in [6] was inactive. Besides, the result in experiment [7], in experiment [8], in experiment [9], in [10], in experiment [11] and in experiment [12] was inactive. For the same compound, the call in experiment [13], in experiment [14], in experiment [15], in [16], in [17] and in experiment [18] was inactive. The call in experiment [19] was inactive.

For `OCC1CCCO1` (centres undefined), the result in [1], in experiment [2], in [3], in experiment [4], in experiment [5] and in experiment [6] was inactive. Besides, the compound was classed as inactive in experiment [7], in [8], in experiment [9], in experiment [10], in experiment [11] and in experiment [12]. Besides, the compound was called inactive in experiment [13], in [14], in experiment [15], in experiment [16], in [17] and in experiment [18]. For the same compound, the outcome in experiment [19] and in [20] was inactive.

Take `CN(C(=O)C(F)(F)C(F)(F)C(F)(F)F)[Si](C)(C)C`: the result in [1], in experiment [2], in experiment [3], in experiment [4], in [5] and in experiment [6] was inactive. The outcome in [7], in [8], in experiment [9], in [10], in [11] and in experiment [12] was inactive. The result in experiment [13], in [14], in experiment [15], in experiment [16], in [17] and in experiment [18] was inactive. For the same compound, the outcome in [19] and in [20] was inactive.

As for `Cc1ccc([N+](=O)[O-])c(C)c1`, the compound was called inactive in experiment [1], in experiment [2], in experiment [3], in experiment [4], in [5] and in [6]. Moreover, the outcome in experiment [7], in experiment [8], in experiment [9], in [10], in experiment [11] and in experiment [12] was inactive. In addition, the compound was called inactive in experiment [13], in experiment [14], in [15], in experiment [16], in experiment [17] and in experiment [18]. Further, the call in experiment [19] and in experiment [20] was inactive.

The values are drawn from PubChem BioAssay (EPA / NIEHS).
